Measurements taken from PubChem BioAssay (Tox21).
Inconclusive results are not listed. The source made the active and inactive calls. Unless noted, the call rests on the fitted dose curve; in most records, active means well fitted curve in the direction sought with a large enough effect in the repeat runs; inconclusive means weak or mixed curves; inactive means no such curve, though single readings can be large; an effect the other way counts as inactive or inconclusive.

Legend:
[1] = qHTS assay to identify small molecule agonists of the peroxisome proliferator-activated receptor delta (PPARd) signaling pathway - cell viability counter screen (AID 743211); further: nearly all actives have a fitted effect of over 55% in size
Procedure, shortened: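 Viability of GeneBLAzer PPARd UAS-bla HEK293H cells was assessed after 17 h compound incubation at 37C, using CellTiter-Glo reagent added after the reporter read and luminescence recorded 30 min later.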

[2] = qHTS assay to identify small molecule agonists of the farnesoid-X-receptor (FXR) signaling pathway - cell viability counter screen (AID 743218); further: nearly all actives have a fitted effect of over 45% in size
Procedure, shortened: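 Cytotoxicity counter-screen run in parallel, same wells: FXR-UAS-bla HEK 293T cells dosed 16 h at 37 C, viability read by CellTiter-Glo luminescence after 30 min at room temperature.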

[3] = qHTS assay to identify small molecule antagonists of the farnesoid-X-receptor (FXR) signaling pathway - cell viability counter screen (AID 743221; active means well fitted cell-killing curve with a large enough effect in the repeat runs, not every such curve was filed as active; further: nearly all actives have a fitted effect of over 50% in size)
Procedure, shortened: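 Quantitative HTS of the Tox21 10K library run in parallel with the beta-lactamase reporter read. HEK 293T cells carrying a UAS-driven bla reporter got compound and 50 uM CDCA (final) for 16 h; ATP-based luminescence followed.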

[4] = target: Vitamin D3 receptor (Homo sapiens) (UniProt P11473); test: qHTS assay to identify small molecule agonists of the vitamin D receptor (VDR) signaling pathway (AID 743222; calls by dose curve)
Chain of Vitamin D3 receptor (Homo sapiens) (P11473 whole entry, looked up): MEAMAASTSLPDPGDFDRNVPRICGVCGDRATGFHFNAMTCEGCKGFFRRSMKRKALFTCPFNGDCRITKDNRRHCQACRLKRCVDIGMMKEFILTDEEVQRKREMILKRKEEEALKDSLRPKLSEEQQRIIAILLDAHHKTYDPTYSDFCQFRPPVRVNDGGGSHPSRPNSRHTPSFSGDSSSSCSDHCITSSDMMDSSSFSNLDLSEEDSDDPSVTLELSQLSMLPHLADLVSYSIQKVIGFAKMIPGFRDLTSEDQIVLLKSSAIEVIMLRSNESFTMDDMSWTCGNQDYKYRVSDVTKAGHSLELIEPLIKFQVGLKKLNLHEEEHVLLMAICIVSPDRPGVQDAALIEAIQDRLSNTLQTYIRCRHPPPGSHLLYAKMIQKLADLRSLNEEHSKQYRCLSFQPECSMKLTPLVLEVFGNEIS
Procedure, shortened: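 Quantitative HTS agonist-mode screen: compounds in DMSO were pin-transferred onto VDR-bla cells and incubated 16 h at 37C, 5% CO2. Reporter activity was detected with LiveBLAzer B/G FRET substrate after 2 h at room temperature.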

[5] = target: Vitamin D3 receptor (Homo sapiens) (UniProt P11473); test: qHTS assay to identify small molecule antagonists of the vitamin D receptor (VDR) signaling pathway (AID 743223; active means well fitted inhibition curve with a large enough effect in the signal ratio in the repeat runs, not every such curve was filed as active; the % refers to the signal ratio)
Procedure, shortened: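 Fluorescence from LiveBLAzer B/G FRET substrate, read after 2 h at room temperature, reflects beta-lactamase reporter activity in VDR-bla cells treated 16 h at 37C with compounds and agonist 1alpha,25-dihydroxyvitamin D3 (3 nM final).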

[6] = qHTS assay to identify small molecule antagonists of the vitamin D receptor (VDR) signaling pathway - cell viability counter screen (AID 743225); further: nearly all actives have a fitted effect of over 50% in size
Procedure, shortened: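 Cells (VDR-UAS-bla HEK 293T) are plated, rested 4 h at 37C, dosed with compound and 3 nM final 1-alpha,25-dihydroxy vitamin D3, and incubated 16 h. Viability is taken from CellTiter-Glo luminescence in the reporter wells.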

[7] = qHTS assay to identify small molecule agonists of the NFkB signaling pathway (AID 1159509; active means well fitted curve in the direction sought with a large enough effect in the signal ratio in the repeat runs, not every such curve was filed as active; the % refers to the signal ratio; further: series mostly up to about 61 µM)
Procedure, shortened: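 NFkB-bla ME-180 cells with a beta-lactamase reporter under an NF-kB response element were plated overnight, treated with compounds in DMSO for 5 hr at 37 C, then loaded with FRET substrate for 1.5 hr at room temperature.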

[8] = qHTS assay to identify small molecule agonists of the NFkB signaling pathway - cell viability counter screen (AID 1159515; calls by dose curve; further: series mostly up to about 61 µM; nearly all actives have a fitted effect of over 55% in size)
Procedure, shortened: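 Multiplexed viability readout: after the 5 hr compound exposure and 1.5 hr FRET substrate step, CellTiter-Glo reagent went into the same NFkB-bla ME-180 wells; ATP luminescence was measured after 30 min at room temperature.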

[9] = qHTS assay to identify small molecule agonists of the endoplasmic reticulum stress response signaling pathway (AID 1159516; active means well fitted activation curve with a large enough effect in the signal ratio in the repeat runs, not every such curve was filed as active; the % refers to the signal ratio)
Procedure, shortened: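 Tox21 10K library screened in quantitative HTS format on ESRE-bla HeLa cells, a beta-lactamase reporter under ER stress response element control; 5 hr treatment, FRET read.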

[10] = qHTS assay to identify small molecule agonists of the endoplasmic reticulum stress response signaling pathway - cell viability counter screen (AID 1159517; calls by dose curve; further: series mostly up to about 61 µM; nearly all actives have a fitted effect of over 50% in size)
Procedure, shortened: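 Counter-screen wells were identical to the reporter wells. Cells were plated at 1,500 per well and dosed for 5 hr, then read for luminescence 30 min after CellTiter-Glo addition.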

[11] = qHTS assay to identify small molecule antagonists of the retinoid-related orphan receptor gamma (ROR-gamma) signaling pathway - cell viability counter screen (AID 1159520); further: nearly all actives have a fitted effect of over 50% in size
Procedure, shortened: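 Tet-on ROR gamma CHO cells were given compounds for 2 hr, then doxycycline hyclate at 1 uM final, and incubated 16 hr at 37 C. Viability was measured as ATP content by CellTiter-Glo luminescence.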

[12] = target: Nuclear receptor ROR-gamma (Homo sapiens) (UniProt P51449); test: qHTS assay to identify small molecule antagonists of the retinoid-related orphan receptor gamma (ROR-gamma) signaling pathway (AID 1159521)
Procedure, shortened: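 RORγ antagonism is scored from reduced reporter luminescence in Tet-on CHO cells. Induction used 1 uM final doxycycline hyclate for 16 h at 37 C, following a 2 h compound exposure.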

[13] = qHTS assay to identify small molecule agonists of the AP-1 signaling pathway - cell viability counter screen (AID 1159525; calls by dose curve; further: nearly all actives have a fitted effect of over 55% in size)
Procedure, shortened: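 AP-1-bla ME-180 cells in Opti-MEM with 0.5% dialyzed FBS, compound exposure 5 h at 37 C in 15-point titration. Viability read in the same wells as ATP content by CellTiter-Glo luminescence, normalised to tetra-n-octylammonium bromide and DMSO controls.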

[14] = qHTS assay to identify small molecule agonists of the AP-1 signaling pathway (AID 1159526; calls by dose curve)
[15] = qHTS assay to identify small molecule antagonists of the peroxisome proliferator-activated receptor delta (PPARd) signaling pathway - cell viability counter screen (AID 743213); further: nearly all actives have a fitted effect of over 50% in size
Procedure, shortened: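 Same-well viability: cells pre-incubated 5 h, dosed with compound plus 300 nM L165041, kept 17 h at 37 C, FRET substrate 2 h RT, then CellTiter-Glo 30 min RT and luminescence.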

[16] = qHTS assay to identify small molecule agonists of the vitamin D receptor (VDR) signaling pathway - cell viability counter screen (AID 743224)
Procedure, shortened: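 Viability is measured in the same wells as the VDR-bla reporter assay: after 16 h compound treatment and 2 h substrate loading, CellTiter-Glo is added and luminescence read 30 min later.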

[17] = target: Peroxisome proliferator-activated receptor delta (Homo sapiens) (UniProt Q03181); test: qHTS assay to identify small molecule antagonists of the peroxisome proliferator-activated receptor delta (PPARd) signaling pathway (AID 743215; active means well fitted inhibition curve with a large enough effect in the signal ratio in the repeat runs, not every such curve was filed as active; the % refers to the signal ratio;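 further: cells stimulated with agonist L165041 at 300 nM final during compound exposure; series mostly up to about 62 µM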)
Chain of Peroxisome proliferator-activated receptor delta (Homo sapiens) (Q03181 whole entry, looked up): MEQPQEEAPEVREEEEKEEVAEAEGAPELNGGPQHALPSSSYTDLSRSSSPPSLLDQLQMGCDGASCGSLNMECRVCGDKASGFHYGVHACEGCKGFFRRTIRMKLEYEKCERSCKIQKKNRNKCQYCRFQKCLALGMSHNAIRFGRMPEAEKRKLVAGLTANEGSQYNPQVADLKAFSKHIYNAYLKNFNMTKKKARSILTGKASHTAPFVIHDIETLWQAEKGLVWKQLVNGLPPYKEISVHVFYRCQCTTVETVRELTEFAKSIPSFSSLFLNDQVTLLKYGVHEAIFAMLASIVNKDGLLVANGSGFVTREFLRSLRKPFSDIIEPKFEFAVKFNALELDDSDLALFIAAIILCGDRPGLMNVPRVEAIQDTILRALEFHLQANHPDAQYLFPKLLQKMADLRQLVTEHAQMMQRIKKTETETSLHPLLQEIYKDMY
Procedure, shortened: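 Inhibition of L165041-driven (300 nM final) PPARd signaling is scored in HEK293H UAS-bla cells. Exposure lasts 17 h at 37 C; beta-lactamase activity is then read by FRET substrate fluorescence after 2 h at room temperature.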

[18] = target: Peroxisome proliferator-activated receptor delta (Homo sapiens) (UniProt Q03181); test: qHTS assay to identify small molecule agonists of the peroxisome proliferator-activated receptor delta (PPARd) signaling pathway (AID 743212; calls by dose curve)
Procedure, shortened: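 Quantitative high-throughput agonist screen in a HEK293H beta-lactamase reporter line under UAS control. Compounds in DMSO, at 37 C. Fluorescence read after 2 h with FRET substrate at room temperature.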

[19] = target: Bile acid receptor (Homo sapiens) (UniProt Q96RI1); test: qHTS assay to identify small molecule antagonists of the farnesoid-X-receptor (FXR) signaling pathway (AID 743217; active means well fitted inhibition curve with a large enough effect in the signal ratio in the repeat runs, not every such curve was filed as active; the % refers to the signal ratio)
Chain of Bile acid receptor (Homo sapiens) (Q96RI1 whole entry, looked up): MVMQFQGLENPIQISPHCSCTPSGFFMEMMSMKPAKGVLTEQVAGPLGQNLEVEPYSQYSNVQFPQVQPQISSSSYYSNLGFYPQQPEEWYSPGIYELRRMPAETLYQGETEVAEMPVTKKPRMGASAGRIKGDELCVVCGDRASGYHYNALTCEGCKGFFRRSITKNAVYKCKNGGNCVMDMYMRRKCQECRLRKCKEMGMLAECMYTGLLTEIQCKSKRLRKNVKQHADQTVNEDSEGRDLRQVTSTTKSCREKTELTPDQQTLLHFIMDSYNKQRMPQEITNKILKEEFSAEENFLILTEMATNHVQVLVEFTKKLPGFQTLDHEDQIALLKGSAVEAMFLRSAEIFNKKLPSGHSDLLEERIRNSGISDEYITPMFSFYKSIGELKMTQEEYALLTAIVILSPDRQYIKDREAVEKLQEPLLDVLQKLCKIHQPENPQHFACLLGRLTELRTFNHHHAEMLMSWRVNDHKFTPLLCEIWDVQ
Procedure, shortened: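 Antagonist mode against 50 uM (final) chenodeoxycholic acid stimulation in FXR-bla HEK 293T cells, 16 h at 37 °C. Inhibition detected as reduced beta-lactamase activity via LiveBLAzer B/G FRET fluorescence after 2 h at room temperature.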

[20] = target: Bile acid receptor (Homo sapiens) (UniProt Q96RI1); test: qHTS assay to identify small molecule agonists of the farnesoid-X-receptor (FXR) signaling pathway (AID 743220; active means well fitted activation curve with a large enough effect in the signal ratio in the repeat runs, not every such curve was filed as active; the % refers to the signal ratio)
Procedure, shortened: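 Beta-lactamase reporter under UAS control in GeneBLAzer FXR HEK 293T cells (5000/well) measured with LiveBLAzer FRET substrate after 2 h at room temperature. Compound exposure lasted 16 h at 37C.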

Measured: Potency

CC(C)CCCC(C)N (centres undefined)
inactive: [1] | [2] | [3] | [4] | [5] | [6] | [7] | [8] | [9] | [10] | [11] | [12] | [13] | [14]

NS(=O)(=O)c1cc(C(=O)NN2C[C@H]3[C@H]4CCC(C4)[C@H]3C2)ccc1Cl
inactive: [1] | [15] | [2] | [6] | [7] | [8] | [9] | [10] | [11] | [12] | [13] | [14]

Brc1c(NC2=NCCN2)ccc2nccnc12
inactive: [1] | [15] | [2] | [3] | [4] | [5] | [16] | [6] | [7] | [8] | [9] | [10] | [11] | [12] | [13] | [14]

C=CCCCCCCCCC=O
inactive: [15] | [17] | [2] | [5] | [16] | [6] | [7] | [8] | [9] | [10] | [11] | [12] | [13] | [14]

CO[C@]12C[C@@H](COC(=O)c3cncc(Br)c3)CN(C)[C@@H]1Cc1cn(C)c3cccc2c13
inactive: [1] | [15] | [2] | [3] | [4] | [16] | [6] | [7] | [8] | [9] | [10] | [11] | [12] | [13] | [14]

C[C@H]1C[C@@H](O)CC(C)(C)C1
inactive: [18] | [15] | [17] | [19] | [2] | [20] | [3] | [4] | [5] | [16] | [6] | [7] | [8] | [9] | [10] | [11] | [12] | [13] | [14]

O=C1CCCN1C1CCCCC1
inactive: [1] | [15] | [19] | [2] | [20] | [3] | [4] | [5] | [16] | [7] | [8] | [9] | [10] | [11] | [12] | [13] | [14]

CC(C)(O)C(=O)c1ccccc1
inactive: [1] | [18] | [19] | [2] | [20] | [4] | [16] | [6] | [7] | [8] | [9] | [10] | [11] | [12] | [13] | [14]

COC(=O)NN
inactive: [1] | [18] | [19] | [20] | [3] | [4] | [5] | [16] | [6] | [7] | [8] | [9] | [10] | [11] | [12] | [13] | [14]

CCN(CC)CCOCCOC(=O)C1(c2ccccc2)CCCC1
inactive: [1] | [15] | [19] | [2] | [20] | [3] | [16] | [6] | [7] | [8] | [9] | [10] | [11] | [12] | [13] | [14]

NS(=O)(=O)c1cc(C(=O)O)cc(N2CCCC2)c1Oc1ccccc1
inactive: [18] | [15] | [2] | [3] | [4] | [5] | [6] | [7] | [8] | [9] | [10] | [11] | [12] | [13] | [14]

Cc1ccc(=O)n(-c2ccccc2)c1
inactive: [1] | [15] | [2] | [3] | [4] | [5] | [16] | [6] | [7] | [8] | [9] | [10] | [11] | [12] | [13] | [14]

O=C(CCCN1CCC(O)(c2cccc(C(F)(F)F)c2)CC1)c1ccc(F)cc1
inactive: [18] | [17] | [19] | [2] | [20] | [3] | [4] | [5] | [16] | [6] | [7] | [8] | [9] | [10] | [11] | [12] | [13] | [14]

C[C@H](NC(CCc1ccccc1)C(=O)O)C(=O)N1CCC[C@H]1C(=O)O (some centres undefined)
inactive: [1] | [18] | [17] | [2] | [3] | [4] | [5] | [16] | [6] | [7] | [8] | [9] | [10] | [11] | [12] | [13] | [14]

CC1(C)C(O)C(C)(C)C1O (centres undefined)
inactive: [1] | [18] | [15] | [17] | [2] | [3] | [4] | [5] | [16] | [6] | [7] | [8] | [9] | [10] | [11] | [12] | [14]
